This is part of a sample that, as a whole, favours compounds with a hit. Of some 83,000 tested, about 20% had one in any assay.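 Negative percent growth values reflect cell death: -40 means 40% of the cells present at the start died, and -100 means all died.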 A number with no mark means an inactive call. Active and inactive are the calls of the source. Rule for the calls: active = growth percent below 10; inactive = the rest.

One test relates to EKVX NSCLC. Briefly: NCI-60 one-dose screen, 48 h (100 = growth as untreated, 0 = no growth, -100 = all killed). To be noted: 10 µM unless noted.
As to `CCCCCc1ccc(S(=O)(=O)Nc2cccc(-c3csc(NC(=O)CCCCCN4CCN(CCO)CC4)n3)c2)cc1`, the growth was 81%. The same measure, in the same setting: under `CCOc1ccc(NC2=C(Cl)C(=O)c3nc(C)ccc3C2=O)cc1` stands -97.5% (active); under `COc1cc(/C=C2\C(=O)Nc3ccccc32)ccc1OCc1ccc(Cl)cc1`, 95.3%. The same measure, in the same setting: next, `COc1cc(-c2nc(SCCC(C)C)nc(NNC(=O)c3ccncc3)c2C#N)cc(OC)c1OC`: 54.7%. The same measure, in the same setting: under `O=C(NNc1nc2cc(F)cc(F)c2n2cccc12)c1cnccn1` stands 8.74% (active); under `O=C(CCn1cc[n+](CC(=O)c2ccc(-c3ccccc3)cc2)c1)Nc1cccc2cccnc12`, 81.9%; under `COc1c(N2CC3CCCNC3C2)c(F)cc2c(=O)c(C(=O)N/N=C/c3ccc4c(c3)OCO4)cn(C3CC3)c12` (stereo not drawn), 66.6%.

`COc1ccc(/C=C(/C)c2ccc3ccc(OC)cc3[o+]2)c(O)c1`: the growth is 55.8%. On the same count and under the same terms, under `CN(C)CCNC(=O)c1ccc(-c2nc3ccc4[nH]ncc4c3c3c2CCC3)cc1` stands 15.3%. Same read-out and setting: under `COc1ccccc1NC1=C(Cl)C(=O)c2nc(C)ccc2C1=O` stands 28.5%; under `CCNC(=O)N1CCc2cc(OC)c(OCCc3ccc(OC)cc3)cc2C1c1ccc(Cl)cc1C` (stereo not drawn), 37%; under `Cc1cc2nc(C(Cl)Cl)nc(-c3cccs3)n2n1`, -7.94% (active). For the compound `CN(C)CCNC(=O)c1ccc(-c2nc3ccc4[nH]ncc4c3c3c2COCC3)cc1`, the growth was 33.1%.

Consider `CN1CCN(Cc2ccc(NC(=O)c3cncc(C#Cc4cnc5ccc(OCC(C)(C)O)nn45)c3)cc2C(F)(F)F)CC1`, for which the growth was -31.2% (active). The same measure, in the same setting: under `Nc1ncc(-c2ccc3ncnc(Nc4cccc(Cl)c4F)c3c2)cn1` stands 11.7%; under `COc1ccc(/C=C/C(=O)c2cccc(NC(=O)CSc3nc4ccccc4c(=O)n3-c3ccccc3)c2)cc1OC`, 103%; under `O=C(NNc1nc2cc(F)ccc2n2c(CN3CCCC3)ccc12)c1cnccn1`, 7.62% (active).

Consider `CC/C(=C/c1c(O)cccc1OC)c1ccc2c(OC)cccc2[o+]1`, for which the growth is 97.9%.

Regarding `CS(=O)(=O)Nc1cc(-c2ccc3ncc(C#N)c(NCc4ccccc4F)c3c2)cnc1Cl`, the growth was 0.584% (active).

Consider `COc1ccccc1-n1cc(C#N)c(N)c1C(=O)c1ccc(Cl)cc1`, for which the growth was 86.9%.

With `N=c1c2cc(-c3ccccc3)oc2ncn1/N=C/c1ccc(Cl)cc1`, the growth was 84.7%. Consider `C=CCn1c(SCC(=O)Nc2ccc(C(=O)/C=C/c3cc(OC)c(OC)c(OC)c3)cc2)nnc1-c1c[nH]c2ccccc12`, for which the growth was 73.7%. Same read-out and setting: next, `COC(=O)C[Se]C(=O)Cc1c(C)n(C(=O)c2ccc(Cl)cc2)c2ccc(OC)cc12`: 15.1%.

For the compound `COc1ccc(NC2=C(Cl)C(=O)c3nc(C)ccc3C2=O)cc1OC`, the growth was 50.8%. On the same count and under the same terms, next, `NC(N)=Nc1ccc(Oc2cccc(NC(N)=Nc3ccc(I)cc3F)c2)cc1`: 71.6%.

For the next test, the system named is SN12C renal. The test is described as above. To be noted: 10 µM unless noted.
As to `C=CCn1c(SCC(=O)Nc2ccc(C(=O)/C=C/c3ccc(Cl)cc3)cc2)nnc1-c1c[nH]c2ccccc12`, the growth was 71.5%. Still for that read-out and setting: next, `O=C(NNc1nc2cc(F)c(F)cc2n2c(CN3CC4CNCC4C3)ccc12)c1cnccn1` (stereo not drawn): 22.1%; `COc1ccc2c(c1)c(CC(=O)[Se]CC#N)c(C)n2C(=O)c1ccc(Cl)cc1`: 74%.

As to `O=C(NNc1nc2cc(F)ccc2n2c(CN3CCC(O)C3)ccc12)c1cnccn1` (stereo not drawn), the growth is 24.3%.

`COc1ccc(COc2ccc(/C=C3\C(=O)Nc4ccccc43)cc2OC)cc1`: the growth was 99.6%. Regarding `O=C(NNc1nc2cc(F)ccc2n2c(CO)ccc12)c1cnccn1`, the growth was 21.5%. The same measure, in the same setting: next, `N#Cc1cn(Cc2ccc(Cl)cc2Cl)c(C(=O)c2ccc(Br)cc2)c1N`: 101%; `O=C(CN1CCN(c2cc(=O)n(-c3ccccc3)c3ccccc23)CC1)Nc1nc(-c2ccccc2)cs1`: 82.1%.

As to `COc1ccc(CCOc2cc3c(cc2OC)CCN(C(=O)NCc2cocn2)C3c2ccc(C)cc2C)cc1` (stereo not drawn), the growth was 19.7%. The same measure, in the same setting: under `COc1ccc(Oc2ccc(/C=N/NC(=O)CSc3nc4ccccc4c(=O)n3-c3ccc(Cl)cc3)cc2)cc1` stands 52.7%.

Take `N#Cc1cccc(CN2CCC3=C(C2)C(=O)N(Cc2ccc(Cl)cc2)C2=NCCCN23)c1`: the growth was 22.1%.

Consider `O=C(NNc1nc2cc(F)ccc2n2c(CN3CC4CNCC4C3)ccc12)c1cnccn1` (stereo not drawn), for which the growth was 27.5%. On the same count and under the same terms, next, `CCOc1ccccc1NC1=C(Cl)C(=O)c2nc(C)ccc2C1=O`: -51% (active); `CCCCCc1ccc(S(=O)(=O)Nc2cccc(-c3csc(NC(=O)CCCCCN4CCN(CCO)CC4)n3)c2)cc1`: 85.2%. Still for that read-out and setting: next, `CCOc1ccc(NC2=C(Cl)C(=O)c3nc(C)ccc3C2=O)cc1`: -57.3% (active); `COc1cc(/C=C2\C(=O)Nc3ccccc32)ccc1OCc1ccc(Cl)cc1`: 103%; `COc1cc(-c2nc(SCCC(C)C)nc(NNC(=O)c3ccncc3)c2C#N)cc(OC)c1OC`: 60.4%. Same read-out and setting: next, `O=C(NNc1nc2cc(F)cc(F)c2n2cccc12)c1cnccn1`: 25.5%; `O=C(CCn1cc[n+](CC(=O)c2ccc(-c3ccccc3)cc2)c1)Nc1cccc2cccnc12`: 77.4%; `COc1c(N2CC3CCCNC3C2)c(F)cc2c(=O)c(C(=O)N/N=C/c3ccc4c(c3)OCO4)cn(C3CC3)c12` (stereo not drawn): 82.9%. For the compound `COc1ccc(/C=C(/C)c2ccc3ccc(OC)cc3[o+]2)c(O)c1`, the growth was 85.5%.

With `CN(C)CCNC(=O)c1ccc(-c2nc3ccc4[nH]ncc4c3c3c2CCC3)cc1`, the growth was 7.23% (active). The same measure, in the same setting: next, `COc1ccccc1NC1=C(Cl)C(=O)c2nc(C)ccc2C1=O`: -49.5% (active); `CCNC(=O)N1CCc2cc(OC)c(OCCc3ccc(OC)cc3)cc2C1c1ccc(Cl)cc1C` (stereo not drawn): 18.6%. The same measure, in the same setting: under `Cc1cc2nc(C(Cl)Cl)nc(-c3cccs3)n2n1` stands 62.3%. The same measure, in the same setting: under `CN(C)CCNC(=O)c1ccc(-c2nc3ccc4[nH]ncc4c3c3c2COCC3)cc1` stands 5.07% (active); under `CN1CCN(Cc2ccc(NC(=O)c3cncc(C#Cc4cnc5ccc(OCC(C)(C)O)nn45)c3)cc2C(F)(F)F)CC1`, 2.45% (active); under `Nc1ncc(-c2ccc3ncnc(Nc4cccc(Cl)c4F)c3c2)cn1`, 50.9%. In the case of `COc1ccc(/C=C/C(=O)c2cccc(NC(=O)CSc3nc4ccccc4c(=O)n3-c3ccccc3)c2)cc1OC`, the growth was 105%. Still for that read-out and setting: next, `O=C(NNc1nc2cc(F)ccc2n2c(CN3CCCC3)ccc12)c1cnccn1`: 21%; `CC/C(=C/c1c(O)cccc1OC)c1ccc2c(OC)cccc2[o+]1`: 96.9%; `CS(=O)(=O)Nc1cc(-c2ccc3ncc(C#N)c(NCc4ccccc4F)c3c2)cnc1Cl`: 16.8%. The same measure, in the same setting: under `COc1ccccc1-n1cc(C#N)c(N)c1C(=O)c1ccc(Cl)cc1` stands 90%. Regarding `N=c1c2cc(-c3ccccc3)oc2ncn1/N=C/c1ccc(Cl)cc1`, the growth is 62.6%. The same measure, in the same setting: next, `C=CCn1c(SCC(=O)Nc2ccc(C(=O)/C=C/c3cc(OC)c(OC)c(OC)c3)cc2)nnc1-c1c[nH]c2ccccc12`: 34.1%; `COC(=O)C[Se]C(=O)Cc1c(C)n(C(=O)c2ccc(Cl)cc2)c2ccc(OC)cc12`: 57.1%; `COc1ccc(NC2=C(Cl)C(=O)c3nc(C)ccc3C2=O)cc1OC`: 90.5%. Same read-out and setting: next, `NC(N)=Nc1ccc(Oc2cccc(NC(N)=Nc3ccc(I)cc3F)c2)cc1`: 54.3%.

(Values after PubChem BioAssay (NCI).)
